In PubChem BioAssay (NCATS):
Records with an inconclusive call do not appear. A call without a number means that no potency is given here. Unmarked numbers belong to inactive results. The source made the active and inactive calls. The call rests on the fitted dose curve; in most records, active means well fitted cell-killing curve with a large enough effect; inconclusive means small, poorly fitted or top-dose-only effect; inactive means no such curve, though single readings can be large or run the other way.

Assay: qHTS of pediatric cancer cell lines to identify multiple opportunities for drug repurposing: Primary screen for OHS-50 cells (AID 1347103); further: nearly all actives have a fitted effect of over 40% in size
Conditions: OHS-50 osteosarcoma viability, CellTiter-Glo luminescence, 48 h; series mostly up to 57.3 µM
Source text: Drug repurposing or repositioning has been offered as a strategy for drug development in oncology programs. This approach has special potential for childhood cancers and other rare or orphan diseases, where the expected return on new drug development has been a disincentive to pharmaceuticals.
In this project we exploit the poly-pharmacology of drugs to discover new indications via phenotypic screening of a panel of 19 well-characterized cell lines derived from solid tumors seen in children and adolescents. The goal is to identify approved drugs with previously unrecognized anticancer properties that has the potential to reveal new mechanisms and biological processes involved in carcinogenesis or drug resistance. We employed a titration-based paradigm (quantitative high-throughput screening or qHTS), where all compounds were tested at multiple concentrations for their effect on cell viability. Concentration-response curves (CRCs) were derived directly from the primary screen, and both potency and efficacy values were used to identify compounds with robust bioactivity profiles. We screened the NIH Chemical Genomics Center (NCGC) Pharmaceutical Collection (NPC) and Mechanism Interrogation Plate (MIPE) small molecule collections of approved and investigational compounds against these cell lines; and measured metabolically active cells after 48 hours of compound treatment as a proxy for cell viability.
Assay Submitter: Nathalia J. Martinez, National Center for Advancing Translational Sciences, National Institutes of Health, Rockville, MD, USA; email: natalia.martinez@nih.gov
[1] Shen, M et al. Quantitative high-throughput phenotypic screening of pediatric cancer cell lines identifies multiple opportunities for drug repurposing. Oncotarget 2017 Dec 19;9(4):4758-4772. PMID 29435139.
The cells were obtained from University of North Carolina (UNC), Pediatric Preclinical Testing Program (PPT), and Coriell Institute (CI).
qHTS cell viability assay:
Cells were assayed in growth media at a density of 500-1,000 cells/well. Five microliters of cells were dispensed into 1,536-well, white, solid-bottom, TC-treated plates (Greiner Bio One) using a multidrop dispenser and incubated at 37 degrees C, 5% CO2, under a humidified atmosphere for 5 hours. Twenty-three nanoliters of compounds and controls (neutral control DMSO or positive control bortezomib at final concentration of 2.3 µM) were subsequently transferred by Kalypsys pintool. For primary screens, the MIPE collection was tested at 11-point dilutions (final concentrations range from 0.78 nM to 46 µM) and the NPC collection at 8-point dilutions (final concentrations range from 0.59 nM to 46 µM). Compounds tested in follow-up screens were assayed at 11-point dilutions. Cells were incubated for 48 hours, followed by addition of 3 µL of CellTiter-Glo (Promega). After a 15 min incubation at room temperature, samples were analyzed for luminescence intensity using a ViewLux High-throughput CCD imager equipped with clear filters.
Potency means the concentration at half of the fitted maximal effect.

SMILES | Potency | activity change, negative = cytotoxic
CN1CCN(C2Cc3ccccc3Sc3ccc(Cl)cc32)CC1 (stereo not given) | 27.6 µM (active) | 
COc1cc(C)c(Cc2cnc(N)nc2N)cc1OC | inactive | 
CC1CC(OC(=O)C(O)c2ccccc2)CC(C)(C)N1C (stereo not given) | inactive | 
O=C(Oc1ccccc1C(=O)O)c1ccccc1O | inactive | 
C[C@H]1O[C@@H](n2cc(F)c(=O)[nH]c2=O)[C@H](O)[C@@H]1O | inactive | 
NC(=O)NNc1ccccc1 | inactive | 
C[C@@H]1CN(c2c(F)c(F)c3c(=O)c(C(=O)O)cn(C4CC4)c3c2F)C[C@H](C)N1 | inactive | 
Cc1cc2c(cc1S(N)(=O)=O)S(=O)(=O)CCC2 | inactive | 
C[C@@H]1CC[C@@]2(OC1)O[C@H]1C[C@H]3[C@@H]4CC[C@H]5C[C@@H](O)CC[C@]5(C)[C@H]4CC(=O)[C@]3(C)[C@H]1[C@@H]2C |  | 9.93% [at 6.18 µM]
O=Cc1ccccc1C=O | inactive | 
CC(O)CN(CCN(CC(C)O)CC(C)O)CC(C)O (stereo not given) | inactive | 
CCCCCCCCCCCCCCCCCCOCC(O)CO (stereo not given) | inactive | 
CC(C)(C)NCC(O)COc1ccc(NC(=O)NC2CCCCC2)cc1 (stereo not given) | inactive | 
N[C@H]1C(O)O[C@H](CO)[C@@H](O)[C@@H]1O (stereo not given in full) | inactive | 
Cc1cc(C(C#N)c2ccc(Cl)cc2)c(Cl)cc1NC(=O)c1cc(I)cc(I)c1O (stereo not given) | 30.9 µM (active) | 
CC(=O)OCC(=O)[C@@]1(O)CC[C@H]2[C@@H]3CCC4=CC(=O)CC[C@]4(C)[C@H]3C(=O)C[C@@]21C | inactive | 
C=Cc1c(C)c2cc3[nH]c(cc4nc(cc5nc(cc1[nH]2)C(C)=C5CCC(=O)O)C(CCC(=O)O)=C4C)c(C)c3C=C | inactive | 
C/C(=C(\CCOP(=O)(O)O)SC(=O)c1ccccc1)N(C=O)Cc1cnc(C)nc1N |  | 12% [at 6.18 µM]
Nc1cc(=O)[nH]c(N)n1 | inactive | 
NC(CSCC(=O)O)C(=O)O (stereo not given) | inactive | 

SMILES | Potency | activity change, negative = cytotoxic
Cn1cc[nH]c1=S | inactive | 
CC(=O)Nc1ccc(/C=N/NC(N)=S)cc1 | inactive | 
OC[C@H]1O[C@@H](O[C@@H]2[C@@H](CO)O[C@](O)(CO)[C@H]2O)[C@H](O)[C@@H](O)[C@H]1O | inactive | 
CC(C)C(=O)c1c(C(C)C)nn2ccccc12 | inactive | 
C[C@H](N)[C@H](O)c1cccc(O)c1 | inactive | 
CC(C)(O)c1ccccc1CC[C@@H](SCC1(CC(=O)O)CC1)c1cccc(/C=C/c2ccc3ccc(Cl)cc3n2)c1 | inactive | 
Oc1cn2c(n1)Nc1ccc(Cl)c(Cl)c1C2 | inactive | 
O=c1[nH]c(=O)c2[nH]c(=O)[nH]c2[nH]1 |  | -8.33% [at 11.5 µM]
Cn1c(=O)c2c(ncn2CC2OCCO2)n(C)c1=O | inactive | 
CCOC(=O)c1ccc(O)cc1 | inactive | 
N[C@H](C(=O)O)c1ccc(O)cc1 | inactive | 
COc1ccc2cc1Oc1cc3c(cc1OC)CC[N+](C)(C)[C@H]3Cc1ccc(cc1)Oc1c(OC)c(OC)cc3c1[C@@H](C2)[N+](C)(C)CC3 | inactive | 
Nc1ccc(S(=O)(=O)Nc2ccccc2)cc1 | inactive | 
CC1(C)S[C@@H]2[C@H](NC(=O)Cc3ccccc3)C(=O)N2[C@H]1C(=O)O (tested in a mixture with another compound) | inactive | 
CNC(=O)Oc1ccc2c(c1)[C@]1(C)CCN(C)[C@@H]1N2C | inactive | 
CC(C)(C)C(=O)C(Oc1ccc(Cl)cc1)n1ccnc1 (stereo not given) | inactive | 
CCN(CC)CCNC(=O)c1cc(Cl)c(N)cc1OC | inactive | 
CC[C@@]1(c2ccccc2)NC(=O)N(C)C1=O | inactive | 
CCCn1cnc2c1c(=O)n(CCCCC(C)=O)c(=O)n2C | inactive | 
CCCCCCCCCCCCOS(=O)(=O)O | inactive | 
